Laboratory results reported in PubChem BioAssay (NCI).
Compounds without any hit were thinned out: in the full panel of roughly 79,000, 15% have a hit. Active and inactive are the calls of the source. No stated cut-off is given here; in the data, active means growth inhibition above about 70%; inactive means the rest.

How the values were obtained:
[1] = NCI Yeast Anticancer Drug Screen. Data for the mec2-1 strain (AID 157); settings: S. cerevisiae mec2-1 strain, active compounds read high
Method in brief: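 Each compound was tested on mec2-1 yeast, a strain altered in DNA damage repair or cell cycle control. Growth inhibition is reported relative to vehicle.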

[2] = NCI Yeast Anticancer Drug Screen. Data for the rad14 strain (AID 159);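 further: 0% = growth of vehicle-treated control cultures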; settings: S. cerevisiae rad14 strain growth inhibition, active compounds read high
Method in brief: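 Test compounds were applied to a repair-deficient yeast strain. Its growth was then compared with that of cultures given vehicle alone, and inhibition was expressed relative to those controls.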

[3] = NCI Yeast Anticancer Drug Screen. Data for the sgs1 mgt1 strain (AID 161);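 further: 0% = growth of cultures given vehicle only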; settings: S. cerevisiae sgs1 mgt1 strain, active compounds read high
Method in brief: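 Read-out: growth inhibition vs vehicle controls. Cells: mutant yeast strain deficient in DNA damage repair.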

[4] = NCI Yeast Anticancer Drug Screen. Data for the CLN2oe strain (AID 163);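 further: 0% = growth of vehicle-only control cultures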; settings: S. cerevisiae CLN2oe strain, active compounds read high
Method in brief: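 First, the altered yeast strain was treated with each compound; second, its growth was measured; finally, inhibition was derived by comparison with vehicle controls.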

[5] = NCI Yeast Anticancer Drug Screen. Data for the cln2 rad14 strain (AID 165);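 further: 0% = growth equal to vehicle treated cultures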; settings: S. cerevisiae cln2 rad14 strain, active compounds read high
Method in brief: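 Test compounds were added to cln2 rad14 yeast cultures; inhibition of growth was then determined by comparison with vehicle treatment.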

[6] = NCI Yeast Anticancer Drug Screen. Data for the bub3 strain (AID 167); settings: S. cerevisiae bub3 mutant strain, active compounds read high
Method in brief: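 Yeast carrying a defined mutation is treated with each compound, and growth is compared with that of vehicle-exposed cells to give inhibition.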

[7] = NCI Yeast Anticancer Drug Screen. Data for the wt2 strain (AID 169);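 further: 0% = growth of vehicle-treated yeast cultures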; settings: S. cerevisiae wt2 strain growth inhibition, active compounds read high
Method in brief: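 The panel's yeast strains carry defined changes in DNA repair or cell cycle genes. Each strain is grown with compound, and growth loss is scored relative to vehicle.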

[8] = NCI Yeast Anticancer Drug Screen. Data for the sgs1 strain (AID 173);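 further: 0% = growth of vehicle-only control cultures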; settings: S. cerevisiae sgs1 mutant, active compounds read high
Method in brief: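 Vehicle-treated cultures served as reference for growth inhibition of a yeast strain altered in DNA damage repair or cell cycle control after compound exposure.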

[9] = NCI Yeast Anticancer Drug Screen. Data for the mlh1 rad18 strain (AID 175); settings: S. cerevisiae mlh1 rad18 strain growth inhibition, active compounds read high
Method in brief: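 Inhibition values reflect reduced growth of mutant yeast versus vehicle-treated controls following compound exposure; the mutations affect DNA damage repair.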

[10] = NCI Yeast Anticancer Drug Screen. Data for the rad18 strain (AID 177); settings: S. cerevisiae rad18 mutant growth inhibition, active compounds read high
Method in brief: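 Steps: expose repair-mutant yeast to compound; measure growth; express as inhibition relative to vehicle control.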

[11] = NCI Yeast Anticancer Drug Screen. Data for the wt1 strain (AID 149);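 further: 0% = growth of vehicle-treated wt1 cultures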; settings: S. cerevisiae wt1 strain (SPY 50644) growth inhibition, active compounds read high
Method in brief: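 wt1 yeast, compound-treated; % growth inhibition vs vehicle control.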

[12] = NCI Yeast Anticancer Drug Screen. Data for the rad50EPP+ strain (AID 151);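 further: 0% = growth of vehicle-treated control cultures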; settings: S. cerevisiae rad50 mutant strain, active compounds read high
Method in brief: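 Genetically defined yeast (rad50EPP+, DNA damage repair alteration) is grown with compound, and inhibition of growth is expressed relative to vehicle-treated controls.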

[13] = NCI Yeast Anticancer Drug Screen. Data for the mgt1 strain (AID 153); settings: S. cerevisiae mgt1 mutant growth inhibition, active compounds read high
Method in brief: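 In the mgt1 strain, test compounds were added and growth inhibition was determined relative to vehicle-treated controls.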

[14] = NCI Yeast Anticancer Drug Screen. Data for the rad50 strain (AID 155);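 further: 0% = growth of vehicle-only cultures of the same strain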; settings: S. cerevisiae rad50 strain growth inhibition, active compounds read high
Method in brief: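 Genetically altered yeast (DNA repair pathway); compound treatment; growth inhibition vs vehicle ctrl.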

[15] = NCI Yeast Anticancer Drug Screen. Data for the mlh1 strain (AID 171);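 further: 0% = growth of vehicle-treated control cultures of the same strain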; settings: S. cerevisiae mlh1 strain growth inhibition, active compounds read high
Method in brief: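 Inhibition values reflect reduced yeast growth in the presence of compound, referenced to vehicle controls, using a strain chosen for its alteration in DNA repair or cell cycle control.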

[16] = at 5.0 µM (retest, dose inferred, filed as 0.5)
[17] = at 50.0 µM (retest, dose inferred, filed as 5.0)

Measured: growth inhibition

O=C1C=CC(=O)c2c(O)c(Nc3ccc(OC(F)(F)F)cc3)c(Cl)c(O)c21
inactive: [2]; at 1.2 µM 2% | [2]; at 3.7 µM 4% | [2]; at 11.0 µM 6% | [2]; at 33.0 µM 32% | [3]; [16] 35% | [3]; [17] 49% | [4]; at 1.2 µM -8% | [4]; at 3.7 µM 0% | [4]; at 11.0 µM -5% | [4]; at 33.0 µM 12% | [5]; [16] 19% | [5]; [17] 32% | [5]; at 50.0 µM 37.9% | [6]; at 1.2 µM -17% | [6]; at 3.7 µM -8% | [6]; [16] 26% | [6]; at 11.0 µM 1% | [6]; at 33.0 µM 48% | [6]; [17] 65% | [7]; at 1.2 µM -5% | [7]; at 3.7 µM -6% | [7]; at 11.0 µM -6% | [7]; at 33.0 µM 21% | [8]; at 1.2 µM 34% | [8]; at 3.7 µM 32% | [8]; at 11.0 µM 58% | [8]; at 33.0 µM 62% | [9]; [16] 13% | [9]; at 50.0 µM 68.7% | [10]; at 1.2 µM -2% | [10]; at 3.7 µM -2% | [10]; at 11.0 µM 4% | [10]; at 33.0 µM 45%
active: [1]; at 100.0 µM 94% | [2]; at 100.0 µM 92% | [3]; at 50.0 µM 73% | [4]; at 100.0 µM 83% | [6]; at 50.0 µM 82.2% | [6]; at 100.0 µM 91% | [7]; at 100.0 µM 93% | [8]; at 100.0 µM 96% | [9]; [17] 76% | [10]; at 100.0 µM 92%

COc1cc2c(c(OC)c1OC)-c1c(cc3c(c1OC)OCO3)CC(C)C(C)(O)C2OC(=O)c1ccccc1 (stereo unspecified)
active: [13]; at 100.0 µM 70% | [14]; at 50.0 µM 71.2% | [3]; at 50.0 µM 85.4% | [6]; at 50.0 µM 72.2% | [7]; at 100.0 µM 93% | [9]; at 50.0 µM 87.8%
inactive: [11]; at 1.2 µM -16% | [11]; at 3.7 µM -26% | [11]; at 11.0 µM -10% | [11]; at 33.0 µM 7% | [11]; at 100.0 µM 3% | [12]; at 1.2 µM -2% | [12]; at 3.7 µM -19% | [12]; at 11.0 µM -26% | [12]; at 33.0 µM -21% | [12]; at 100.0 µM 5% | [13]; at 1.2 µM -5% | [13]; at 3.7 µM -9% | [13]; at 11.0 µM -14% | [13]; at 33.0 µM -17% | [14]; at 1.2 µM -53% | [14]; at 3.7 µM -18% | [14]; [16] -3% | [14]; at 11.0 µM -25% | [14]; at 33.0 µM -17% | [14]; [17] 40% | [14]; at 100.0 µM 50% | [1]; at 1.2 µM -2% | [1]; at 3.7 µM 12% | [1]; [16] -8% | [1]; at 11.0 µM 16% | [1]; at 33.0 µM 12% | [1]; [17] 13% | [1]; at 50.0 µM 55.5% | [1]; at 100.0 µM 34% | [3]; [16] 19% | [3]; [17] 68% | [4]; at 1.2 µM 27% | [4]; at 3.7 µM 17% | [4]; at 11.0 µM 16% | [4]; at 33.0 µM 20% | [4]; at 100.0 µM 45% | [5]; [16] 10% | [5]; [17] 68% | [5]; at 50.0 µM 50.2% | [6]; at 1.2 µM -8% | [6]; at 3.7 µM 11% | [6]; [16] -2% | [6]; at 11.0 µM 10% | [6]; at 33.0 µM 22% | [6]; [17] 49% | [6]; at 100.0 µM 36% | [7]; at 1.2 µM -26% | [7]; at 3.7 µM -28% | [7]; at 11.0 µM -29% | [7]; at 33.0 µM 33% | [15]; at 1.2 µM -13% | [15]; at 3.7 µM -6% | [15]; at 11.0 µM -13% | [15]; at 33.0 µM -9% | [15]; at 100.0 µM 56% | [8]; at 1.2 µM -1% | [8]; at 3.7 µM -9% | [8]; at 11.0 µM 9% | [8]; at 33.0 µM -6% | [8]; at 100.0 µM 69% | [9]; [16] 3% | [9]; [17] 47% | [10]; at 1.2 µM -45% | [10]; at 3.7 µM -37% | [10]; at 11.0 µM -26% | [10]; at 33.0 µM -10% | [10]; at 100.0 µM 46%
